CHT PAM – allosterically activates the human high affinity choline transporter | Q9GZV3 | CHT-expressing cells, membrane potential dye, choline EC20; active compounds read high; LV-AA mutant CHT in HEK293 cells | B-score at 10 µM | actives 0.49% (n = 310,000) | AID 488977;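 active means initial fluorescence not abnormally high and integrated response B-score, plate-corrected, over 3 SD above library mean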
Target sequence (Q9GZV3 whole entry, looked up): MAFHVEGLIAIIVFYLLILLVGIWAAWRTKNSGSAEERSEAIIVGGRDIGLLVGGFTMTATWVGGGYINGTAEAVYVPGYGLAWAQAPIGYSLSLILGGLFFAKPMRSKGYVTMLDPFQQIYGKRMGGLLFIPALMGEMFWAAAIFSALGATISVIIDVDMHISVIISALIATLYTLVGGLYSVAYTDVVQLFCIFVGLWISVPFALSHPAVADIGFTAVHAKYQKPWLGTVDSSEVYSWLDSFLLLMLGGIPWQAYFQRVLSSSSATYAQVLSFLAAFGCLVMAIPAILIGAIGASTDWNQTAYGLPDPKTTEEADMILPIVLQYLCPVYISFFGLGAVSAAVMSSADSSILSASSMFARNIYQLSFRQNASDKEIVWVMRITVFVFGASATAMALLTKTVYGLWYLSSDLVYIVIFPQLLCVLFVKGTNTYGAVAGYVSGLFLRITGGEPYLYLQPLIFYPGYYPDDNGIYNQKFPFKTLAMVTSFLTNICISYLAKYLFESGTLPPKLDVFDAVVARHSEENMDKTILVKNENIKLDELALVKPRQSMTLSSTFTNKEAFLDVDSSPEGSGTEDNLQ
CHT inh – human CHT choline transport inhibition; Q9GZV3; CHT-expressing cells, membrane potential dye, choline response; active compounds read low; B-score at 10 µM; actives 0.86% (n = 310,000);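 active means B-score over 3 SD under the library average, and starting fluorescence ratio not unusually high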;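 further: choline stimulus applied at its EC90 after an EC20 pre-addition; B-score computed on integrated fluorescence ratio after choline addition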
ANO1 activ – mouse TMEM16A channel activation, primary screen; HEK293 TMEM16A/YFP-H148Q/I152L, iodide quench fluorescence; active compounds read low; Q8BHY3; B-score at 10 µM; actives 0.3% (n = 340,000);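 active means fluorescence-ratio B-score plate-corrected deviation score at least 3 library SD below zero, with starting fluorescence score within 5 deviations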;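 further: channel opened by trigger with iodide after compound preincubation; score built on the fluorescence ratio of max minus min over baseline; more negative score means more quench and so TMEM16A activation or potentiation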
ANO1 block – inhibitors of mouse TMEM16A calcium-activated chloride channel; Q8BHY3; HEK293 TMEM16A/YFP iodide influx fluorescence, ionomycin; normalized B-score (activity score, 25-100; higher = stronger inhibition) at 10 µM; actives 1.2% (n = 310,000);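 active means ratio plate-corrected score three or more library SD toward inhibition, starting fluorescence score within five deviations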;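 further: score derived from kinetic fluorescence span divided by baseline fluorescence per well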
Kir21 inh – inhibitors of mouse Kir2.1 inward-rectifier potassium channel; P35561; HEK293-Kir2.1, FluxOR thallium flux fluorescence; active compounds read low; B-score at 10 µM; actives 0.85% (n = 310,000); AID 1672;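 active means fluorescence ratio B-score at or below minus 3 SD of library scores, with starting-brightness B-score within 2 SD, cut at about -4.2 in these data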;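 further: channel flux triggered by added potassium and thallium sulfate stimulus; B-score of peak minus minimum fluorescence over baseline after thallium stimulus; more negative B-score means stronger Kir2.1 block with less thallium influx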
GPR7 antag – blocks human GPR7 receptor signaling; GPR7-expressing cells, fluorescence antagonist assay; inhibition, % at 4.4 µM; AID 1861; actives 1.1% (n = 290,000); P48145; in the data active means inhibition above about 16%, passing the limit was not always enough;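 further: cells stimulated with the agonist NPW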
CHT act confirm – human CHT activation, confirmatory screen; shares compounds with CHT PAM; CHT-expressing cells, membrane potential dye fluorescence (FDSS); % of choline EC20–EC90 response window; HEK293 expressing CHT LV-AA mutant; choline added at its EC20; activation, % at 10 µM; actives 91% (n = 2,500); AID 504833;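 active means primary screen active, with duplicate mean activation above negative control mean plus 3 SD, cut at about 11% in these data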
HEK293 MP dye – CHT activator counter-screen hit in parental HEK293 cells. shares compounds with CHT PAM. membrane potential dye fluorescence (FDSS); measured after EC20 choline addition. ratio readout change at 10 µM, hits read low. actives 62% (n = 2,500);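 active means duplicate-averaged ratio beyond 3 SD from buffer wells, up or down, though filed actives are nearly all decreases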
A number is an active result. Hits are enriched below; roughly 3.7% of the tested compounds scored in any of these assays.

Results for COc1ccc(-c2nnc3sc(CN4C(=O)c5ccccc5C4=O)nn23)cc1 ?
CHT PAM: inactive; CHT inh: inactive; ANO1 activ: inactive; ANO1 block: inactive; Kir21 inh: inactive

How did CCN1CCN(c2cc(C)c3cc(NC(=S)NCc4cccs4)ccc3n2)CC1 do in these assays?
CHT PAM: inactive; CHT inh: inactive; ANO1 activ: inactive; ANO1 block: inactive; Kir21 inh: inactive; GPR7 antag: inactive; CHT act confirm: 21.3; HEK293 MP dye: -40.8

How did c1ccc(-c2cn(-c3ccccc3)c3[n+]2CCS3)cc1 do in these assays?
CHT PAM: 6.76; CHT inh: inactive; ANO1 activ: inactive; ANO1 block: inactive; Kir21 inh: inactive; GPR7 antag: inactive; CHT act confirm: 55.6; HEK293 MP dye: -34

How did Cc1c(N=Cc2cccnc2)c(=O)n(-c2ccccc2)n1C do in these assays?
CHT PAM: inactive; CHT inh: inactive; ANO1 activ: inactive; ANO1 block: inactive; Kir21 inh: inactive; GPR7 antag: inactive

What do the screens show for `NC1CCN(c2c(F)cc3c(=O)c(C(=O)O)cn(C4CC4)c3c2Cl)C1` (stereo unspecified)?
CHT PAM: inactive; CHT inh: inactive; ANO1 activ: inactive; ANO1 block: inactive; Kir21 inh: inactive; GPR7 antag: inactive; CHT act confirm: 18.3; HEK293 MP dye: -48

Results for COc1cc(OC)cc(-c2oc(=O)c3cc(OC)c(OC)cc3c2/C=C/c2ccc(F)cc2)c1 ?
ANO1 activ: inactive

What do the screens show for `C/C(=N/NC(=O)c1cnccn1)c1ccncc1`?
CHT PAM: 6.4; CHT inh: inactive; ANO1 activ: inactive; ANO1 block: inactive; Kir21 inh: inactive; GPR7 antag: inactive; CHT act confirm: 48.7; HEK293 MP dye: -40.3

What do the screens show for `c1ccc(-c2cc3c(ccc4nonc43)nn2)cc1`?
CHT PAM: inactive; CHT inh: inactive; ANO1 activ: inactive; ANO1 block: inactive; Kir21 inh: inactive; GPR7 antag: inactive

How did CC1CCN(CCCNC(=O)COc2cc(=O)n(C)c3ccccc23)CC1 do in these assays?
CHT PAM: inactive; CHT inh: inactive; ANO1 activ: inactive; ANO1 block: inactive; Kir21 inh: inactive; GPR7 antag: inactive; CHT act confirm: 42.9; HEK293 MP dye: -32.9

How did Cc1cc(C)c2c(n1)nn1c(NCCOCCO)cc(C)nc21 do in these assays?
CHT PAM: 8.53; CHT inh: inactive; ANO1 activ: inactive; ANO1 block: inactive; Kir21 inh: inactive; GPR7 antag: inactive; CHT act confirm: 74.9; HEK293 MP dye: -62.5

What do the screens show for `NC(=O)c1c(/N=C/c2cccs2)sc2c1CCCC2`?
CHT PAM: inactive; CHT inh: inactive; ANO1 activ: inactive; ANO1 block: inactive; Kir21 inh: inactive; GPR7 antag: inactive

What do the screens show for `c1ccc(CCCCc2ccccn2)cc1`?
ANO1 activ: inactive

How did COc1ccccc1CNC(=O)COc1cc2c(c3oc(=O)cc(C)c13)CCC(C)(C)O2 do in these assays?
CHT PAM: inactive; CHT inh: inactive; ANO1 activ: inactive; ANO1 block: inactive; Kir21 inh: inactive; GPR7 antag: inactive; CHT act confirm: 24.2; HEK293 MP dye: inactive

What do the screens show for `CN(CC(=O)Nc1cccc(F)c1)C(=O)C1CCC(C(=O)N(C)CC(=O)Nc2cccc(F)c2)CC1` (stereo unspecified)?
ANO1 activ: inactive

Results for CCN(CC)CCCNc1nc2ccccc2[nH]1 ?
CHT PAM: 7.8; CHT inh: inactive; ANO1 activ: inactive; ANO1 block: inactive; Kir21 inh: inactive; GPR7 antag: inactive; CHT act confirm: 34.8; HEK293 MP dye: -34.5
